Test results taken from PubChem BioAssay (Tox21).
Inconclusive results are not listed. Entries that show only a call come without a potency. Activity calls are given as the source filed them. Unless noted, calls come from the whole dose curve; as a rule, active = well fitted curve in the direction sought with a large enough effect in the repeat runs; inconclusive = weak or mixed curves; inactive = no such curve, though single readings can be large; an effect the other way counts as inactive or inconclusive.

Experiments:
[1] = qHTS assay to identify small molecule antagonists of the glucocorticoid receptor (GR) signaling pathway - cell viability counter screen (AID 720693); note: nearly all actives have a fitted effect of over 55% in size
[2] = qHTS assay for identifying genotoxic compounds that show differential cytotoxicity against isogenic chicken DT40 cell lines with known DNA damage response pathways - wild type cell line (AID 743012); note: nearly all actives have a fitted effect of over 60% in size
Method in brief: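 Wild-type DT40 cells (300/well) exposed to compounds for 40 hours at 37 C/5% CO2. Viability read by CellTiter-Glo luminescence after 30 min at room temperature.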

[3] = qHTS assay for identifying genotoxic compounds that show differential cytotoxicity against isogenic chicken DT40 cell lines with known DNA damage response pathways - Rad54/Ku70 mutant cell line (AID 743015); note: nearly all actives have a fitted effect of over 60% in size; note: potency is the fitted concentration of half-maximal effect
[4] = qHTS assay to identify small molecule antagonists of the androgen receptor (AR) signaling pathway - cell viability counter screen (AID 743033; note: nearly all actives have a fitted effect of over 45% in size)
[5] = molecular target: Androgen receptor (Homo sapiens) (UniProt P10275); assay: qHTS assay to identify small molecule antagonists of the androgen receptor (AR) signaling pathway (AID 743035; active = well fitted inhibition curve with a large enough effect in the signal ratio in the repeat runs, not every such curve was filed as active; the % refers to the signal ratio)
Chain of Androgen receptor (Homo sapiens) (P10275 whole entry, looked up): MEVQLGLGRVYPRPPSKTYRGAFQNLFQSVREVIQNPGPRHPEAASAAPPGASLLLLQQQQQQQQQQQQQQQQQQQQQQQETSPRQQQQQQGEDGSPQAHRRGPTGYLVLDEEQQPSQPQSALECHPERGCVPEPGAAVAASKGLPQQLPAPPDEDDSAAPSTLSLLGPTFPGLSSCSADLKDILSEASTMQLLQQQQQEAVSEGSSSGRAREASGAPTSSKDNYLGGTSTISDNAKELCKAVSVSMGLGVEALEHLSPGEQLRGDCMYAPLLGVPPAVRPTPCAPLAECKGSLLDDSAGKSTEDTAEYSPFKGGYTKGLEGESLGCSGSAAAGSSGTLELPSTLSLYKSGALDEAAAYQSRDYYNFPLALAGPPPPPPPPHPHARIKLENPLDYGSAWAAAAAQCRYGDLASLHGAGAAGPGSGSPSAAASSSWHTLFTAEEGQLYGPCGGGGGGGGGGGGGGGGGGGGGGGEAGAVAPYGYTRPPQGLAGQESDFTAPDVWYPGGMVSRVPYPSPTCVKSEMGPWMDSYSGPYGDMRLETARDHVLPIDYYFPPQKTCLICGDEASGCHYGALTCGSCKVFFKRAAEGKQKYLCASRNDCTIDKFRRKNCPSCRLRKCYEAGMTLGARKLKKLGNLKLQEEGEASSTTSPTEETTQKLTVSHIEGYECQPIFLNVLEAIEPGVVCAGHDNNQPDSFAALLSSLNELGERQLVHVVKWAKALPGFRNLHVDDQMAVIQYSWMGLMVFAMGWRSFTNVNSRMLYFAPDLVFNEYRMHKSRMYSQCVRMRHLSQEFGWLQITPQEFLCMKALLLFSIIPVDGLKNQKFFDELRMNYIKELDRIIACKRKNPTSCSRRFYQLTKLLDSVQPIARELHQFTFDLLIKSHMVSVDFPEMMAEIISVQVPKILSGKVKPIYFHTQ
Method in brief: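 HEK293 cells stably carrying UAS-beta-lactamase reporter, 2,000/well, given compounds plus R1881 agonist and incubated 16 h at 37C. LiveBLAzer B/G FRET substrate then added for 2 h at room temperature before fluorescence reading.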

[6] = molecular target: Androgen receptor (Homo sapiens) (UniProt P10275); assay: qHTS assay to identify small molecule agonists of the androgen receptor (AR) signaling pathway using the MDA cell line (AID 743040; note: nearly all actives have a fitted effect of over 20% in size; note: potency is the fitted concentration of half-maximal effect)
Method in brief: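 After a 5 h incubation at 37C and 0% CO2, MDA-kb2 reporter cells were dosed with compounds in DMSO and kept 16 h under the same conditions. Luciferase activity was then read as luminescence with ONE-Glo.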

[7] = qHTS assay to identify small molecule antagonists of the androgen receptor (AR) signaling pathway using the MDA cell line - cell viability counter screen (AID 743041; note: nearly all actives have a fitted effect of over 45% in size)
Method in brief: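 R1881-driven MDA-kb2 AR-luc cells, 3,000/well, were dosed with library compounds for 16 h; cell health came from CellTiter-Fluor fluorescence in the reporter wells.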

[8] = molecular target: Androgen receptor (Homo sapiens) (UniProt P10275); assay: qHTS assay to identify small molecule antagonists of the androgen receptor (AR) signaling pathway using the MDA cell line (AID 743042; note: nearly all actives have a fitted effect of over 55% in size)
Method in brief: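 Antagonist mode: compounds plus R1881 agonist added to MDA-kb2 AR-luc cells, incubated 16 h at 37C. Luciferase reporter luminescence quantified, with multiplexed CellTiter-Fluor readout for cell viability.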

[9] = qHTS assay to identify small molecule antagonists of the thyroid receptor (TR) signaling pathway - cell viability counter screen (AID 743064); note: nearly all actives have a fitted effect of over 50% in size; note: potency is the fitted concentration of half-maximal effect
Method in brief: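 CellTiter-Fluor readout, 30 min at 37 °C/5% CO2, following 23.5 h incubation of GH3.TRE-Luc cells with test compound and 1 nM T3 (final).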

[10] = qHTS assay to identify small molecule antagonists of the thyroid receptor (TR) signaling pathway (AID 743065); note: nearly all actives have a fitted effect of over 55% in size; note: potency is the fitted concentration of half-maximal effect
Method in brief: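 Antagonism measured as loss of luciferase signal in GH3 cells stably carrying a TRE-luciferase reporter, co-treated with compound and T3 (1 nM final) for 23.5 h at 37 C. Viability was read in the same well by CellTiter-Fluor.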

[11] = tested on: thyroid hormone receptor (rat, GH3 cells); assay: qHTS assay to identify small molecule agonists of the thyroid receptor (TR) signaling pathway (AID 743066; calls by dose curve)
[12] = qHTS assay to identify small molecule antagonists of the estrogen receptor alpha (ER-alpha) signaling pathway - cell viability counter screen (AID 743074; calls by dose curve;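 note: HEK293 cells carrying ER-alpha-UAS-bla reporter stimulated with 17beta-estradiol; nearly all actives have a fitted effect of over 45% in size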)
[13] = qHTS assay to identify small molecule antagonists of the estrogen receptor alpha (ER-alpha) signaling pathway using the BG1 cell line - cell viability counter screen (AID 743081);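 note: compound given together with 17beta-estradiol as the ER stimulus; series mostly up to about 70 µM; nearly all actives have a fitted effect of over 45% in size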
Aromatase (Homo sapiens) = Aromatase (Homo sapiens) (UniProt P11511); assay: qHTS assay to identify aromatase inhibitors (AID 743083); note: series mostly up to about 70 µM; nearly all actives have a fitted effect of over 55% in size
Chain of Aromatase (Homo sapiens) (P11511 whole entry, looked up): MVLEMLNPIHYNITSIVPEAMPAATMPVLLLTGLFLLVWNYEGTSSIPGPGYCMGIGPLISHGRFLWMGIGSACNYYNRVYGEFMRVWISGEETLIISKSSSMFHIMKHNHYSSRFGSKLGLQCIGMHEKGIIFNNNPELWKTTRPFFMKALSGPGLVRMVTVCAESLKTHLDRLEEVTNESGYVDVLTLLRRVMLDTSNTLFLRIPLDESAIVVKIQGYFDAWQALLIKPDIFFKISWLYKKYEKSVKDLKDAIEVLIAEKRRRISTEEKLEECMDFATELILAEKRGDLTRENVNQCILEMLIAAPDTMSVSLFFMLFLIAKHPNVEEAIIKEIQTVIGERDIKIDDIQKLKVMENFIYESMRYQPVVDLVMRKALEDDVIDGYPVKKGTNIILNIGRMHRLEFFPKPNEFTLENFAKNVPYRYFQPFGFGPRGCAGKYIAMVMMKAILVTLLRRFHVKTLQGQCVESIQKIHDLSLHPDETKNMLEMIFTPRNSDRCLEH

[14] = qHTS assay for identifying genotoxic compounds that show differential cytotoxicity against isogenic chicken DT40 cell lines with known DNA damage response pathways - Rev3 mutant cell line (AID 743014); note: nearly all actives have a fitted effect of over 55% in size; note: potency is the fitted concentration of half-maximal effect
[15] = molecular target: Estrogen receptor (Homo sapiens) (UniProt P03372); assay: qHTS assay to identify small molecule antagonists of the estrogen receptor alpha (ER-alpha) signaling pathway (AID 743069; active = well fitted curve in the direction sought with a large enough effect in the signal ratio in the repeat runs, not every such curve was filed as active; the % refers to the signal ratio)
Chain of Estrogen receptor (Homo sapiens) (P03372 whole entry, looked up): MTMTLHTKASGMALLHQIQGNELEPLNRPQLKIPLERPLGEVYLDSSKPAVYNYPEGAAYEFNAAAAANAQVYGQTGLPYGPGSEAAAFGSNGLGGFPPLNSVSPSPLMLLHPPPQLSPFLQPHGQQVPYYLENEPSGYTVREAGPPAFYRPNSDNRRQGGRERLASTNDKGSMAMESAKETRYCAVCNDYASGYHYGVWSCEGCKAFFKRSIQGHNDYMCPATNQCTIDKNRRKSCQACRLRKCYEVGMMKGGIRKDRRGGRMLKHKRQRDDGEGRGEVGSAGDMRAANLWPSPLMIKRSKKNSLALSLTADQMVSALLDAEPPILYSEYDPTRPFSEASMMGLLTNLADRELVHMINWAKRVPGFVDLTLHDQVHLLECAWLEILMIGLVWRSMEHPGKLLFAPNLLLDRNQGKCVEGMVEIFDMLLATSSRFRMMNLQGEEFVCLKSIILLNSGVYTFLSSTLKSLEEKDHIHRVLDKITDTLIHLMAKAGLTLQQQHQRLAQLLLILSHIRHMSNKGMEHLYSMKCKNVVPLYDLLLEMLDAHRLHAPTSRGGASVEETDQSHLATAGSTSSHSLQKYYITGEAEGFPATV
Method in brief: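 Compound effects are measured against 17beta-estradiol stimulation in HEK293 cells with a UAS-controlled beta-lactamase reporter for ER-alpha. Exposure lasts 18 hr at 37C; LiveBLAzer B/G FRET substrate follows for 2 hr at room temperature.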

[16] = molecular target: Estrogen receptor (Homo sapiens) (UniProt P03372); assay: qHTS assay to identify small molecule agonists of the estrogen receptor alpha (ER-alpha) signaling pathway (AID 743075; calls by dose curve)
[17] = molecular target: Estrogen receptor (Homo sapiens) (UniProt P03372); assay: qHTS assay to identify small molecule agonists of the estrogen receptor alpha (ER-alpha) signaling pathway using the BG1 cell line (AID 743079); note: nearly all actives have a fitted effect of over 20% in size
[18] = qHTS assay to identify small molecule antagonists of the estrogen receptor alpha (ER-alpha) signaling pathway using the BG1 cell line (AID 743080; calls by dose curve;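 note: BG1 cells stimulated with 17beta-estradiol alongside compound; series mostly up to about 70 µM; nearly all actives have a fitted effect of over 25% in size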)
Method in brief: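 Endogenous full-length ER-alpha in BG1-Luc-4E2 cells drives a stably integrated 4×ERE luciferase gene; compounds were tested against 17beta-estradiol over 21.5 h, with luminescence and multiplexed viability fluorescence recorded.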

| SMILES | outcome [1] | Potency [2] | Potency [3] | Potency [4] | outcome [5] | Potency [6] | Potency [7] | Potency [8] | Potency [9] | Potency [10] | outcome [11] | outcome [12] | Potency [13] | Potency (Aromatase (Homo sapiens)) | Potency [14] | outcome [15] | Potency [16] | Potency [17] | outcome [18] |
| --- | --- | --- | --- | --- | --- | --- | --- | --- | --- | --- | --- | --- | --- | --- | --- | --- | --- | --- | --- |
| CN1CC(=O)NC1=N | inactive | inactive | inactive | inactive | inactive | inactive | inactive | inactive | inactive | inactive | inactive | inactive | inactive | inactive | – | – | – | – | – |
| c1cnc(N2CCN(Cc3ccc4c(c3)OCO4)CC2)nc1 | inactive | – | inactive | inactive | – | – | inactive | – | inactive | inactive | inactive | inactive | inactive | inactive | inactive | inactive | inactive | inactive | inactive |
| Oc1ccc(C2CNCCc3c2cc(O)c(O)c3Cl)cc1 (stereo not drawn) | inactive | – | inactive | inactive | – | – | inactive | – | – | – | – | inactive | inactive | inactive | inactive | – | – | – | – |
| CCCCCSCCCCC | inactive | – | – | inactive | – | – | inactive | – | inactive | inactive | inactive | inactive | inactive | inactive | 61.1 µM (active) | inactive | inactive | inactive | inactive |
| COc1c(N2C[C@@H]3CCCN[C@@H]3C2)c(F)cc2c(=O)c(C(=O)O)cn(C3CC3)c12 | inactive | – | inactive | inactive | – | – | inactive | – | – | – | – | inactive | inactive | inactive | – | inactive | inactive | inactive | inactive |
| N[C@H](C(=O)O)c1ccc(O)cc1 | inactive | – | inactive | inactive | – | – | inactive | – | inactive | – | – | inactive | inactive | inactive | inactive | inactive | inactive | inactive | inactive |
| COc1cc(C(=O)N2CCCCCCC2)cc(OC)c1OC | inactive | – | – | inactive | – | – | inactive | – | inactive | – | inactive | inactive | inactive | inactive | – | inactive | inactive | inactive | inactive |
| CCCC(=O)O[C@]1(C(=O)CO)CC[C@H]2[C@@H]3CCC4=CC(=O)CC[C@]4(C)[C@H]3[C@@H](O)C[C@@]21C | – | inactive | inactive | – | – | – | inactive | – | inactive | inactive | inactive | inactive | inactive | inactive | inactive | – | – | – | – |
| CN1CCCC1 | inactive | – | inactive | – | – | – | inactive | – | inactive | inactive | inactive | – | inactive | inactive | inactive | inactive | inactive | inactive | inactive |
| COc1ccc(CCN(C)CCCC(C#N)(c2cc(OC)c(OC)c(OC)c2)C(C)C)cc1OC (stereo not drawn) | inactive | – | 29.8 µM (active) | inactive | – | – | inactive | – | 29.8 µM (active) | – | inactive | inactive | – | inactive | 29.8 µM (active) | – | – | – | – |
| N=c1nc(N2CCCCC2)cc(N)n1O | inactive | – | inactive | inactive | – | – | inactive | – | inactive | inactive | inactive | inactive | inactive | inactive | – | inactive | inactive | inactive | inactive |
| COC(=O)NN | – | inactive | inactive | inactive | – | – | inactive | – | inactive | inactive | inactive | inactive | inactive | inactive | inactive | inactive | inactive | inactive | inactive |
| Cc1[nH]c(=O)c(C#N)cc1-c1ccc2nccn2c1 | inactive | – | inactive | inactive | – | – | – | – | inactive | – | inactive | inactive | inactive | – | – | – | – | – | – |
| CO/N=C(/C(=O)N[C@@H]1C(=O)N2C(C(=O)OCOC(=O)C(C)(C)C)=C(C)CS[C@H]12)c1csc(N)n1 | inactive | – | inactive | inactive | – | – | inactive | – | inactive | – | inactive | – | inactive | inactive | inactive | – | – | – | – |
| FC(F)OC(Cl)C(F)(F)F (stereo not drawn) | inactive | – | inactive | inactive | – | – | inactive | – | inactive | – | inactive | inactive | inactive | inactive | inactive | – | – | – | – |
| CN1CCN(c2cc3c(cc2F)c(=O)c(C(=O)O)cn3-c2ccc(F)cc2)CC1 | inactive | – | 29.8 µM (active) | – | – | 26.6 µM (active) | – | inactive | inactive | inactive | inactive | inactive | inactive | inactive | – | – | – | – | – |
| CN1CCC(=C2c3ccccc3CC(=O)c3sccc32)CC1 | inactive | – | – | inactive | – | – | inactive | – | 15 µM (active) | 23.7 µM (active) | inactive | inactive | – | inactive | – | inactive | inactive | inactive | inactive |
| CCN1CCC[C@H]1CNC(=O)c1c(O)c(Cl)cc(Cl)c1OC | inactive | – | inactive | inactive | – | – | inactive | – | inactive | – | inactive | inactive | inactive | inactive | inactive | inactive | inactive | inactive | inactive |
| CC(C)(O)C#CC(C)(C)O | inactive | – | inactive | inactive | – | – | inactive | – | inactive | – | inactive | inactive | inactive | inactive | inactive | inactive | inactive | inactive | inactive |
| CCCCCCCCCCCCN(CCCCCCCCCCCC)CCCCCCCCCCCC | inactive | – | inactive | – | – | – | inactive | – | inactive | inactive | inactive | inactive | inactive | inactive | – | – | – | – | – |
| CCc1ccc(O)c(OC)c1 | inactive | – | inactive | inactive | – | – | inactive | – | inactive | – | inactive | inactive | inactive | inactive | inactive | – | – | – | – |
| NCCc1cnc[nH]1 | inactive | – | inactive | inactive | – | – | inactive | – | inactive | inactive | inactive | inactive | inactive | inactive | – | – | – | – | – |
